The whole screen tested about 1,100 compounds, of which about 760 (69%) were called active. How the calls were made is not given here. So high a share suggests a set chosen from earlier hits. This is one part of the list.
Experiment: M. tuberculosis growth inhibition, HTS (AID 1259417);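 further: bacteria grown with compound for 5 days at 37 °C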
Settings: stronger effect = higher value, concentration not given here
[1] = M. tuberculosis DsRed fluorescence growth inhibition
[2] = M. tuberculosis growth inhibition

SMILES | inhibition [1] | inhibition [2]
CC(C)(C)c1ccc(C(=O)N2N=C(c3ccccc3)CC2(O)C(F)(F)F)cc1 (stereo not drawn) | 2.12% (inactive) | -7.59%
COc1ccccc1OC(=O)c1sc2ccccc2c1Cl | 17.3% (active) | 53%
CCOC(=O)COc1ccc2c(=O)c(Oc3cnn(-c4ccccc4)c3)c(C)oc2c1 | 79% (active) | 94.4%
COC(=O)Cc1c(C)c2ccc(OCC(=O)OCc3ccccc3)c(C)c2oc1=O | 4.42% (active) | 54%
Cc1cc(=O)oc2cc(OCC(=O)OC3CCCCC3)ccc12 | 36.4% (active) | 72.1%
COc1cc(CNC(C)c2ccccc2)cc(Cl)c1OCC(=O)Nc1ccccc1 (stereo not drawn) | 29.9% (active) | 19%
O=c1oc2ccccc2nc1/C=C(O)/C=C\c1ccccc1 | 99.1% (active) | 98.9%
CCn1c(NCc2c(O)ccc3ccccc23)nc2ccccc21 | 77.8% (active) | 89%
CCN1CCc2c(sc(NC(=O)c3ccccc3)c2-c2nc3ccccc3s2)C1 | 52.7% (active) | 77.8%
COC(=O)c1c(NC(=O)c2cc(OC)cc(OC)c2)sc2c1C(C(=O)OC)CC2 (stereo not drawn) | -0.558% (inactive) | -13.8%
Cc1nn(Cc2ccccc2Cl)c2sc(C(=O)NCc3ccc4c(c3)OCO4)cc12 | -3.53% (inactive) | -15.9%
CCN(CC)CCn1c(=N)n(CC(O)COc2ccc(Cl)cc2Cl)c2ccccc21 (stereo not drawn) | 100% (active) | 98%
O=C(C1CCN(c2nnc(-n3cccc3)s2)CC1)N1CCN(c2cccc(C(F)(F)F)c2)CC1 | 68.1% (active) | 27.8%
COc1cccc(NC(=O)c2c(NC(=O)c3cccc(C)c3)sc3c2CCC3)c1 | -1.15% (inactive) | -10.7%
COc1cc(NC(=O)c2ccc3c(c2)OCCO3)ccc1NC(=O)c1ccccc1Cl | 2.06% (inactive) | 9.67%
CCOC(=O)COc1ccc2cc(-c3ccc(OC)c(OC)c3)c(=O)oc2c1 | 43.5% (active) | 53.6%
O=C1c2cccc3cccc(c23)C(=O)N1c1ccc2[nH]c(=O)[nH]c2c1 | 36.4% (active) | 63.9%
O=C(CC12CC3CC(CC(C3)C1)C2)Nc1ccc(I)cc1F | 57.6% (active) | 24.5%
O=C(Oc1cccc2cccnc12)c1ccccc1F | 101% (active) | 101%
COC(=O)COc1cccc(NC(=O)c2cccc(C)c2)c1 | 14.1% (active) | 40.2%
COc1cccc(N2CCN(Cc3nc(N)nc(Nc4ccc(C)c(Cl)c4)n3)CC2)c1 | 9.68% (inactive) | 23.6%
O=C(Nc1nnc(-c2ccc(F)cc2)o1)c1ccc(Br)s1 | 66.4% (active) | 78.5%
O=C(c1ccc(Cl)cc1)c1ccc(CSc2nnc(-c3ccccc3)o2)o1 | 97.4% (active) | 96.9%
Nc1ccccc1Nc1ccccc1 | 98.6% (active) | 98.4%
CC(C)COc1ccc(-c2nn(-c3ccccc3)cc2C(=O)Nc2nccs2)cc1 | 2.38% (inactive) | -24.1%
CCc1ccc(Oc2coc3cc(OC(C)C(=O)OC)ccc3c2=O)cc1 (stereo not drawn) | 65.1% (active) | 92.2%
NC(=O)c1c(NC(=O)c2c(F)c(F)c(F)c(F)c2F)sc2c1CCC2 | 98.9% (active) | 95.4%
O=C(NCc1nnc2c3ccccc3c(-c3ccccc3)nn12)c1ccc(Cl)cc1 | 15.3% (inactive) | -15.9%
O=C(Nc1sc2c(c1C(=O)Nc1ccccc1)CCC2)c1cccc(Br)c1 | 0.927% (inactive) | -1.38%
